# Changes are numbered by the printed parent chain. In all, about 5,800 sequences were measured (“enrichment r”: median about 0.68, highest 2% from about 11 on). The sample as a whole holds a higher share of the highest values than the screen did.
# T1: UNK ZnF1-6 (called full-length) (human, UniProt Q9C0B0 30-357)
# T1 sequence: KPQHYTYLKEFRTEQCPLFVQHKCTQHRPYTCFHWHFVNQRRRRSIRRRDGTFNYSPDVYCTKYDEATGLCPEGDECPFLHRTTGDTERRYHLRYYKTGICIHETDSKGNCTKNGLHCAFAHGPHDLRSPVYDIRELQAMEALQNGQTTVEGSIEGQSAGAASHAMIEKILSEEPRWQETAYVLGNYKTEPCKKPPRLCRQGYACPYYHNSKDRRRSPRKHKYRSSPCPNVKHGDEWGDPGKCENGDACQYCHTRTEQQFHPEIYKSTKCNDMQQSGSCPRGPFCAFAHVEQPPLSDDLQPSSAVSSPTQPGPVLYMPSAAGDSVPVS
# B1: ENSG00000099904:stop:overlap|stop_codon|ENSG00000099904|stop_codon|NA|stop_codon (ssRNA)
# RNA: GGGAGUUCUACAGUCCGACGAUCGGGCCAUGUGCCGCCUGCACUUGGCUGCCUCCAGUCUUUUCCCCAGCCUCUCGGGGCCCUAGCAGGAUGACAAGUAGGCGGCUCUGGGGCCCAGGACAGCCCAGCUGGGGACCCAGGAGGCAACAGAGGAUUGAGCAUCA
# B2: chr2:216675367:216675485:-|3pUTR|ENSG00000115461|msi1|FALSE|unique (ssRNA)
# RNA: GGGAGUUCUACAGUCCGACGAUCGCCAGGCAGAGGCCAGCCCUCCGUGGUGCACACAGCACGCGCCUCAGUCCAUCCCAUUUUAGUCUUUAAACCCUCAGGAAGUCACAGUCUCCGGACACCACACCACAUGAGCCCAACAGGCAACAGAGGAUUGAGCAUCA
# B3: chr15:63775065:63775180:-|CDS|ENSG00000103657|unk|FALSE|unique (ssRNA)
# RNA: GGGAGUUCUACAGUCCGACGAUCUGGUUCAGCAGAUGUCCAUUCUGUUAGUGAACGCCCCCGGUCAAGCACUGAUGCACUUAUAGAAAUGGGUGUUCGAACUGGUCUAAGUUUAUUAUUUGCGCUUCUAAGACAAAGUUGGAUCAACAGAGGAUUGAGCAUCA
# B4: chr14:77132432:77132533:-|3pUTR|ENSG00000177108|unk|total|mutant (ssRNA)
# RNA: GGGAGUUCUACAGUCCGACGAUCUGUGAUUGCUGGACCCAGAGGCAAGAUCUGCAGAGAUGCCUGUGAGAUAUUUGCUUUCCCCGAGGGGAGUGUGGGCAUGGGAGGGGUCUGAAAAUCAGGACCCAACCCAGCCACUGAAGACAACAGAGGAUUGAGCAUCA
# B5: chr2:74214837:74214938:+|3pUTR|ENSG00000065911|msi1_unk|total|mutant (ssRNA)
# RNA: GGGAGUUCUACAGUCCGACGAUCCUGUCCUUUUGAGGCUCCGUCAGUUUAUUGGGAAAAUGUUCCGGAUUAUUCCUUGCUAUCCGUACUCAUUUUAUGUAUGUUACCCUUCAGUAAGUUCUCCCCAUUUCCGUUUUCCCGGACCAACAGAGGAUUGAGCAUCA
# B6: chr13:51761002:51761103:+|3pUTR|ENSG00000139668|unk|FALSE|unique (ssRNA)
# RNA: GGGAGUUCUACAGUCCGACGAUCACGGCAAGAUUGUAAUCCUGCUGUAUUCCUCGCCCUCUGUAUUCUAUCCCUUUAAAAACUAGAUAUUUAAACAUUUUAUCCUAAUGUGUUUCAUCAGAACACUUUGCACACUUUCUUACUCAACAGAGGAUUGAGCAUCA
# B7: chr8:22006364:22006465:+|3pUTR|ENSG00000130227|msi1|FALSE|unique (ssRNA)
# RNA: GGGAGUUCUACAGUCCGACGAUCUGUUGCUGCUAGUUGUACACAUCUCUAGUUCAGCUCUUGCCCACGGGACACUCAUCAAUUAGGUUUUAUUUUUAUUUCUUUCCUCUACCCCCAGAAACAAGCCUGUUAAUUUUUUUUCCUCAACAGAGGAUUGAGCAUCA
# B8: ENSG00000070961:be:win_6151|3pUTR|ENSG00000070961|bound_else_gene|NA|bound_elsewhere_windowed (ssRNA)
# RNA: GGGAGUUCUACAGUCCGACGAUCCAAUCACUUUUUCUCUUUUAUCCUCUAACCAAAAAAUUGUUUAAUUUUGCAUCCCAAAUGUUUUUAAUCUUUGUAUAUUUUUUAAAAAUCCUUUUCUCCUCAUCAUUGCCUUUUUUGUGGCAACAGAGGAUUGAGCAUCA
# B9: chr3:25596636:25596694:+|3pUTR|ENSG00000077092|msi1_unk|FALSE|overlapping (ssRNA)
# RNA: GGGAGUUCUACAGUCCGACGAUCUCCCCAGUACCUUCAGUUCCAGGAUUUAAAAUGCAAGAAAAAACAUUUUUACUGCUGCUUAGUUUUUGGACUGAAAAGAUAUUAAAACUCAAGAAGGACCAAGAAGUUUUCAUAUGUAUCCAACAGAGGAUUGAGCAUCA
# B10: chr6:15520333:15520434:+|3pUTR|ENSG00000008083|unk|FALSE|unique (ssRNA)
# RNA: GGGAGUUCUACAGUCCGACGAUCCUUGCUGUAGGAUUCAAGCUGUCUUUGCACUAGCUCUAAAGAAGAUUUUCUUCUGGUUUUAGAGAACUAAUUUUGUUUUAGCAUUAAACUGUUGAACUUUUUUUUGUACUUAGAAAACCUCAACAGAGGAUUGAGCAUCA
# B11: chr7:7234405:7234460:+|CDS|ENSG00000106392|msi1_unk|FALSE|overlapping (ssRNA)
# RNA: GGGAGUUCUACAGUCCGACGAUCAAUUUUUUAACCUUCCUCUGUGGAUCAGCAAUAGGAUUUCUUUUAUGUUCUCAGCUAUUUAGUAUUUUGUUGGGAGAAAAGGUUGACACCCAGCCUAAUGUUCUUCAUAAUGAUCCUCAUCAACAGAGGAUUGAGCAUCA
# B12: chr6:43186014:43186115:+|CDS|ENSG00000112659|msi1|total|mutant (ssRNA)
# RNA: GGGAGUUCUACAGUCCGACGAUCCUGCUUUUCUCCUUGGUGAAGCGCUACCUUUGUGUCACGUCCCUCCUGGAUCAGCUGAACCGCAGUCCAGAGCUGGGAGCUGGAGACCAAAGCUCCCCAUGUGCCACAAGAGAGAAAAGCCAACAGAGGAUUGAGCAUCA
# B13: ENSG00000147536:stop:overlap|stop_codon|ENSG00000147536|stop_codon|NA|stop_codon (ssRNA)
# RNA: GGGAGUUCUACAGUCCGACGAUCUCCGCUACGUCCUCAGCAGCUACUUGCGGUGUCGCCUCAUGAAGUUCCCAAACCAGAUCUAGAUUCUUACGUGUUUCUGAGAGUGAGAGAACGACAAGAAAACAUACUGGUAGAACCAGACAACAGAGGAUUGAGCAUCA
# B14: ENSG00000137168:stop:overlap|stop_codon|ENSG00000137168|stop_codon|NA|stop_codon (ssRNA)
# RNA: GGGAGUUCUACAGUCCGACGAUCCAAACUCCCAGGACCGCCCUGUGGACGACGUGAAGAUCAUUAAGGCAUACCCUUCUGGGUAGACUUGCUACCCUCUUGAGCAGCUCUUCUGAGAUGGCCCCAGUGAACCAGCUUCUAGAUCAACAGAGGAUUGAGCAUCA
# B15: chr2:74214837:74214938:+|3pUTR|ENSG00000065911|msi1_unk|FALSE|overlapping (ssRNA)
# RNA: B5 RNA with C40U, C41A, C64U, C65A, C83U, C84A, C130U, C131A, C138U, C139A
# B16: chr8:22006364:22006465:+|3pUTR|ENSG00000130227|msi1|total|mutant (ssRNA)
# RNA: B7 RNA with U33C, A34C, U49C, A50C, U83C, A84C
# B17: chr19:44386474:44388102:-|CDS|ENSG00000267508|control|control|control (ssRNA)
# RNA: GGGAGUUCUACAGUCCGACGAUCGGCAUGUGGUAAGGGCUUCAGUCGUAAUUCAUACCUCCUUGCCCAUCAGAGAGUGCAUAUAGAUGAGACACAGUACACACACUGUGAGCGUGGAAAGGACCUUCUGACUCAUCAAAGACUCAACAGAGGAUUGAGCAUCA
# B18: ENSG00000198589:be:win_1001|CDS|ENSG00000198589|bound_else_gene|NA|bound_elsewhere_windowed (ssRNA)
# RNA: GGGAGUUCUACAGUCCGACGAUCUCAACACUAGCGAUACCUUUGACAAAUGUUUCCUGGGCUCAUCAGAAACAGCAGAUGCUAAUAGAGUAUUCUGUGGUCAGAUGACUGCAGUUUACCUUUUCAGUGAAGCUCUAAAUGCAGCAACAGAGGAUUGAGCAUCA
# B19: chr1:114568131:114568247:-|CDS|ENSG00000116752|unk|total|mutant (ssRNA)
# RNA: GGGAGUUCUACAGUCCGACGAUCUUCCCGUUGGGUAUCCCUGGUCAGUAAGAAUUAUGAGAUUGAACGGACUAUUGUUCAGCCCGAAAAUGAAAUCUAUCAAAUUAAGCAGCAACAUGGAGAGGCAAACAAAGAAAACAUCCGCAACAGAGGAUUGAGCAUCA
# B20: chr11:85659139:85659240:-|3pUTR|ENSG00000137504|msi1|FALSE|unique (ssRNA)
# RNA: GGGAGUUCUACAGUCCGACGAUCGUCUGAUUUAGUAAAAUUUUAAAGCUAAAUAAUCUGAUGACUCUUGAAAGUUUAAUUGGUAGUAUGACAUUUAUGUUUUUUUCCCCCAGACUCACAGCCAAUACAAAGUUUUGAGACUCCCAACAGAGGAUUGAGCAUCA
# B21: ENSG00000124766:be:win_2851|3pUTR|ENSG00000124766|bound_else_gene|NA|bound_elsewhere_windowed (ssRNA)
# RNA: GGGAGUUCUACAGUCCGACGAUCUAAUCAGAUGCCAUUUUAUAUGUGGACGUAUUUAUACUGGCCAAACAUAUUUUUUCUUUUGUCCCUUUUUUUCUUUCCUUUCUUUUUACUUCCUUUAUUUCUUUAUUCCUUCCUUUUCCUCAACAGAGGAUUGAGCAUCA
# B22: chr2:27041412:27041530:+|3pUTR|ENSG00000119777|msi1_unk|FALSE|overlapping (ssRNA)
# RNA: GGGAGUUCUACAGUCCGACGAUCACUUCAAAAUGCCCAGCCUGCCCCAAAUGCCUCUAAGCCCCUCCCUGUCCCCUCCCUUGUAGUCCUACUUCUUCCAACUUUCCAUUCCCCAUCAUGCUGGGGGUCUUGGUCACAAGGCUCCAACAGAGGAUUGAGCAUCA
# Molecular target: T1, UNK ZnF1-6 (called full-length)
# Test: nsRBNS (natural sequence RNA bind-n-seq); RBNS binding buffer (assumed for nsRBNS): 25 mM Tris pH 7.5, 150 mM KCl, 3 mM MgCl2, 0.01% Triton X-100, 500 ug/ml BSA, 20 U/ml SUPERase-In, 4 C; UNK is unkempt and MSI1 is Musashi-1; names of the RNAs are library labels; protein concentration not given here; high values mean tight binding
row,Binder,binding signal
1,B1,1.2 enrichment R
2,B2,2.44 enrichment R
3,B3,0.696 enrichment R
4,B4,0.528 enrichment R
5,B5,0.338 enrichment R
6,B6,28.5 enrichment R
7,B7,41.4 enrichment R
8,B8,4.78 enrichment R
9,B9,0.303 enrichment R
10,B10,3.46 enrichment R
11,B11,2.12 enrichment R
12,B12,0.544 enrichment R
13,B13,33.9 enrichment R
14,B14,0.7 enrichment R
15,B15,12.4 enrichment R
16,B16,2.95 enrichment R
17,B17,0.503 enrichment R
18,B18,0.527 enrichment R
19,B19,0.717 enrichment R
20,B20,1.52 enrichment R
21,B21,8 enrichment R
22,B22,1.6 enrichment R
